Rows were chosen to be rich in hits. Some 12% of all compounds tested hit in one or more screens of this group.
PLK1 PBD inh: PLK1 (human) polo-box domain binding inhibition; AID 720504; 360,000 tested, 2.8% active; P53350; Potency, µM, for the others: max response, negative = inhibition, most hits filed as inhibitors; Plk1 PBD binding of FITC phosphopeptide, fluorescence polarization; also: series mostly up to about 57 µM; % is scaled to controls: 0 for no effect and ±100 for the full control effect; nearly all actives have a fitted effect of over 65% in size
Sfp inh: inhibitors of Bacillus subtilis Sfp phosphopantetheinyl transferase | Biochemical Sfp PPTase activity, qHTS | AID 1490 | 310,000 tested, 3.5% active | Q9F4F7 | Potency, µM, without a hit: largest response in the series, negative = inhibition, usual class: inhibitors;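 also: the enzyme is Sfp with the accession as filed and its product quenches rhodamine fluorescence; 0% = enzyme reaction without inhibitor and -100% = no enzyme wells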
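Step 1, compound plus 15 nM Sfp-PPTase, 15 min, room temperature. Step 2, add rhodamine-CoA (5 uM) and BHQ-2-YbbR (12.5 uM). Step 3, read 525/598 nm fluorescence at 0 and 30 min.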
HP1b chromo inh: inhibitors of HP1-beta chromodomain binding to methylated histone tails. AlphaScreen HP1-beta / biotin-H3K9me3 peptide binding. 390,000 tested, 0.56% active. AID 540317. P83916. Potency, µM (top dose mostly 114 µM), inactives show at the highest dose activity change, negative = inhibition, most hits filed as inhibitors; also: nearly all actives have a fitted effect of over 70% in size
Target sequence (P83916 whole entry, looked up): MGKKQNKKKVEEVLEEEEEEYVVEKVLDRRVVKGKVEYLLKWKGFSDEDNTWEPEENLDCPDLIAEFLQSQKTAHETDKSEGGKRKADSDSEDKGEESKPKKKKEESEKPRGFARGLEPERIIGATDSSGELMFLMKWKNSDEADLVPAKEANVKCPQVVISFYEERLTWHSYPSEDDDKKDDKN
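Compound inhibition of the preformed complex between 50 nM HP1-beta and 50 nM biotinylated H3K9me3 peptide was read by AlphaScreen. Buffer was PBS pH 7.4 with 0.01% Tween-20. Incubations ran 30 min at room temperature, with 10 ug/mL donor/acceptor beads.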
BAZ2B inh: blocks human BAZ2B. AlphaScreen BAZ2B-H3K14Ac peptide displacement. 360,000 tested, 4.4% active. Q9UIF8. Potency, µM (top dose mostly 114 µM), for the others: at the highest dose activity change, negative = inhibition, actives largely listed as inhibitors; also: % is scaled to controls: 0 for no effect and ±100 for the full control effect; nearly all actives have a fitted effect of over 60% in size
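BAZ2B 50 nM plus b-H3(5-23)K14Ac 50 nM, PBS pH 7.4/0.01% Tween-20, 30 min RT; compound added (max 110 uM), 30 min RT; streptavidin donor/Ni-chelate acceptor beads 10 ug/mL final, 20 min dark; AlphaScreen read.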
JMJD2A Tudor: inhibitors of human JMJD2A Tudor domain; AlphaScreen JMJD2A-Tudor / H3K4me3 peptide binding; 390,000 tested, 4.4% active; Potency, µM (doses to about 114 µM), for inactives: top-dose activity change, negative = inhibition, usual class: inhibitors; O75164; also: % is scaled to controls: 0 for no effect and ±100 for the full control effect; nearly all actives have a fitted effect of over 50% in size
G9a block: inhibitors of human histone lysine methyltransferase G9a; Q96KQ7; G9a H3K9 monomethylation, AlphaScreen, 2 h; Potency, µM (top dose mostly 102 µM), for inactives: top-dose activity, negative = inhibition, actives largely listed as inhibitors; 350,000 tested, 8.8% active; AID 504332; also: % is scaled to controls: 0 for no effect and ±100 for the full control effect; nearly all actives have a fitted effect of over 75% in size
Target sequence (Q96KQ7 913-1193 limits assumed): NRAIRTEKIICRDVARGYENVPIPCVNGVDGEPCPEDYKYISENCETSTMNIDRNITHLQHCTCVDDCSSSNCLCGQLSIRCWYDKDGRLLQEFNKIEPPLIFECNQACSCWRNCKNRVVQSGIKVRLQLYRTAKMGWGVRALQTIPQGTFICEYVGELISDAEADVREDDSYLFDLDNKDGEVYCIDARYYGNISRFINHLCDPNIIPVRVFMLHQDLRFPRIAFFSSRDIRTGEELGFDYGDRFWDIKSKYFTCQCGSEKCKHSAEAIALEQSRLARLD
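G9a (20 nM) was preincubated 15 min with compound, then reacted 2 h at room temperature with 500 nM biotin-H3K9 peptide and 20 µM SAM. Monomethyl-H3K9 detected by AlphaScreen using anti-H3K9me1 antibody.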
Active calls of the source: *; ? = inconclusive; nt = no result given; [ ] = another dose, or the depositor's remark. Calls follow the shape of the dose curve; as a rule, active = well fitted curve in the direction sought with a large enough effect; inconclusive = small, poorly fitted or top-dose-only effect, or another doubt; inactive = no such curve, though single readings can be large; an effect the other way counts as inactive or inconclusive. Potency is read from the fitted curve at half-maximal effect.

SMILES	PLK1 PBD inh	Sfp inh	HP1b chromo inh	BAZ2B inh	JMJD2A Tudor	G9a block
CCc1nn(Cc2cccc(F)c2)c(=O)c2cc3cc(C)ccc3n12	nt	nt	28%	5%	8%	-6%[59 µM]
CC1CC(C)CN(C(=O)C(C)N(C)CC(=O)Nc2ccc(F)cc2)C1 (stereo not given)	3%	nt	26%	8%	0%	11%[12.7 µM]
C/C(=N\NC(=S)Nc1ccccc1C)C1Cc2ccccc2C(=O)O1 (stereo not given)	-15%	-11%	11%	-26%	-31%	50µM*
CCN1CCN(Cc2ccc(NC(=O)c3ccc(C)c(NC(=O)c4c[nH]c5cc(C(F)(F)F)ccc5c4=O)c3)cc2C(F)(F)F)CC1	4%	79µM*	5%	?	-22%	?
COc1ccc(NC(=O)c2cc(-c3ccccc3O)no2)cc1	nt	nt	-16%	-28%	?	13µM*
Cc1cc(C)cc(C(=O)NC(CC(N)=O)c2ccc(NC3CCCC3)c([N+](=O)[O-])c2)c1 (stereo not given)	2%	7%	18%	-8%	-21%	?
CCCCCS(=O)(=O)c1oc(-c2cccs2)nc1S(=O)(=O)c1ccc(C)cc1	nt	nt	54%	-5%	-15%	3.5µM*
c1ccc(C2CNCCc3ccccc32)cc1 (stereo not given)	-15%	6%	22%	-10%	-7%	-2%
CCN(c1ccccc1)S(=O)(=O)c1ccc(C(=O)Nc2nnc(C3CC3)o2)cc1	-8%	33%	15%	79µM*	-17%	-25%
CCOC(=O)c1sc2nc(CN3CCCCC3)nc(Cl)c2c1C	-1%	-3%	27%	-32%	-8%	50µM*
COC(=O)c1sccc1NC(=O)CN(C)NS(=O)(=O)c1ccc([N+](=O)[O-])cc1	24µM*	-15%	-1%	-12%	56µM*	-20%[59 µM]
CCCCc1nc2sc3c(c2c(=O)[nH]1)CC(C)(C)OC3	2%	nt	69%	nt	-7%	nt
O=C1CCc2cc(NS(=O)(=O)c3ccc(F)cc3)cc3c2N1CCC3	-1%	nt	9%	9%	-15%	?
CC(C)OC(=O)CSc1nnc(CNc2nc(-c3ccccc3)cs2)n1C	?	-28%	-19%	?	-25%	45µM*
COc1ccccc1C(=O)NCCC(=O)NCCCSc1ccccc1	-5%	nt	24%	5%	-6%	1%
Oc1c(N=Nc2ccccc2)sc2ccccc12	-14%	1%	-24%	2µM*	?	nt
CC(=O)N(C)C[C@H]1Oc2ncc(Br)cc2C(=O)N([C@H](C)CO)C[C@@H]1C	3%	nt	nt	nt	nt	nt
N/C(=N\OC(=O)CC(c1ccccc1)c1ccccc1)c1cccnc1	1%	10%	74%	-23%	12%	0%
C#CCOCCOCCOCCNc1nc(N2CCN(C(=O)C([C@@H](C)CC)n3cc(C(N)CO)nn3)CC2)nc(N2CCN(C(=O)C([C@@H](C)CC)n3cc(C(N)COC(=O)C(F)(F)F)nn3)CC2)n1 (stereo not given in full)	-7%	nt	21%	nt	79µM*	nt
O=C(NCC(c1cccs1)N1CCOCC1)c1ccccc1NS(=O)(=O)c1ccc(Cl)c([N+](=O)[O-])c1 (stereo not given)	-7%	20%	19%	-32%	-32%	45µM*
CCCn1c(N)c(C(=O)COC(=O)CCNS(=O)(=O)c2ccccc2F)c(=O)[nH]c1=O	-4%	nt	10%	0%	-2%	12%[12.7 µM]
CC(=O)Nc1ccc(NC(=O)COC(=O)c2cnccn2)cc1	5%	19%	33%	-14%	-14%	-42%
CCN1CCn2c3c(c4cc(Cl)ccc42)CCCC31 (stereo not given)	-17%	?	4%	35µM*	-26%[11.4 µM]	?
C#CCOCCOCCOCCNc1nc(N2CCN(C(=O)CCCCCCCCCCNC(=O)[C@H](CO)n3cc(CCCSC)nn3)CC2)nc(N2CCN(C(=O)CCCCCCCCCCNC(=O)[C@H](CCCN=C(N)N)n3cc(C[C@@H](C)CC)nn3)CC2)n1	21%	nt	-31%	?	79µM*	9%[2.33 µM]
Cc1ccc(C(=O)N/N=C/c2cn(Cc3ccccc3)c3ccccc23)cn1	-5%	-12%	15%	-30%	?	nt
COc1ccccc1Oc1ccc(NC(=O)c2ccc(Cl)cc2)cc1	30µM*	8%	19%	-17%	-27%	-6%

High-throughput results (PubChem BioAssay)
